Compound activity as filed in PubChem.
SSB-PriA inh – inhibitors of Klebsiella pneumoniae PriA binding to SSB C-terminal tail | AlphaScreen SSBct-PriA binding, biotinylated peptide | inhibition, % at 33 µM | 430,000 tested, 0.6% active | AID 1272365; in the data active = inhibition mostly above about 37%, no sharp cut-off; inactive = mostly below about 20%;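 note: plate controls were negative control peptide for no effect and reference peptide for full effect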
PrP 5UTR inh – inhibition of PrP 5' UTR reporter expression; cell-based PrP 5' UTR mRNA reporter, plate reader; inhibition, % (test concentration not listed); 340,000 tested, 0.35% active; in the data active = inhibition above about 52%; note: 0 = median of the neutral control wells
RecA splice inh – blocks M. tuberculosis RecA intein splicing; P9WHJ3; cell-free RecA intein splicing, fluorescence; inhibition, % (no concentration beside the values); 290,000 tested, 0.75% active; AID 2221; in the data active = inhibition above about 30%; inconclusive = no clear call, values can overlap the other calls;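 note: 0% = vehicle wells and 100% = reference inhibitor control wells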
PfHsp40 rescue – rescue of PfHsp40-mediated yeast toxicity | S. cerevisiae expressing PfHsp40, growth rescue, ATP luminescence | growth rescue, % at 12.5 µM | 340,000 tested, 0.68% active | AID 504582; in the data active = growth rescue above about 28%, passing the limit was not always enough; inconclusive = no clear call, values can overlap the other calls;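 note: yeast W303a lacking pdr1 and pdr3 grown in galactose medium; growth measured after three days at 30 °C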
BJeLR viability – BJeLR cell viability loss; inhibition, % (test concentration not listed); BJeLR (HRASV12) viability, CellTiter-Glo ATP luminescence, 48 h; AID 1554; 300,000 tested, 0.17% active; in the data active = inhibition above about 50%; inconclusive = no clear call, values can overlap the other calls
PrPC surface inh – cell surface PrPC inhibition, primary TR-FRET screen; P04156; TR-FRET read-out; inhibition, % at 13.8 µM; 370,000 tested, 0.43% active; AID 720596; in the data active = inhibition above about 24%; note: 0% = median of the test wells and 100% = reference compound wells
PrPC confirm – cell surface PrPC inhibition, TR-FRET confirmation; shares compounds with PrPC surface inh; cell surface PrPC level; inhibition, % at 13.8 µM; 1,500 tested, 65% active; in the data active = inhibition above about 25%
LD9 cytotox – LD9 cell cytotoxicity, PrPc inhibitor counter-screen. 1,500 tested, 29% active. LD9 cells cytotoxicity, luminescence viability. inhibition, % at 13.8 µM. shares compounds with PrPC surface inh. AID 743201; in the data active = inhibition above about 9.5%
* marks the source's active call; other numbers are inactive results; i = inactive; ? = inconclusive; . = no result given. Sampled rows, rich in hits. Any-hit rate of the full collection: about 1.9%.

SMILES	SSB-PriA inh	PrP 5UTR inh	RecA splice inh	PfHsp40 rescue	BJeLR viability	PrPC surface inh	PrPC confirm	LD9 cytotox
Cc1cccc(CC(=O)N(c2ccc(F)cc2)C2C=CS(=O)(=O)C2)c1 (stereo unspecified)	-4	.	.	.	.	.	.	.
Cc1ccccc1C(=O)N1CCN(c2ccc(NC(=O)c3ccc4c(c3)OCO4)cc2)CC1	2	16	0	2	42	34*	30*	13*
CN1C(=O)C(C)(C)c2cc(S(=O)(=O)N3CCCC(C(=O)NCc4ccc(Cl)cc4)C3)ccc21 (stereo unspecified)	-5	-39	-1	-1	-5	41*	45*	-2
O=C(CSc1ccc(-c2ccncc2)nn1)N1CCCc2ccccc21	32	.	.	.	.	.	.	.
CCOc1cccc(C=NNC(=S)Nc2cc(S(=O)(=O)N3CCOCC3)ccc2N2CCOCC2)c1O	19	.	.	.	.	.	.	.
Cc1c(CC(=O)O)c(=O)oc2c(C)c3occ(-c4ccccc4)c3cc12	-5	-17	0	-1	-4	28*	19	-2
O=C1C(=O)N(CCCn2ccnc2)C(c2cccc(Br)c2)/C1=C(\O)c1ccc2c(c1)OCCO2 (stereo unspecified)	.	-10	2	1	1	30*	43*	1
N=c1c2c(-c3ccccc3)c(-c3ccccc3)n(Cc3ccco3)c2ncn1CCCn1ccnc1	29	-20	5	235*	52*	27*	-17	19*
Cc1cc2cc(CNC(=O)c3ccc(S(=O)(=O)N4CCCC4)cc3)ccc2n1C	-3	-11	5	14	0	37*	68*	3
O=C(NCc1ccncc1)C(=O)NCc1cccs1	-16	.	.	.	.	.	.	.
COc1ccc(OC)c(-c2cc(C(=O)NC[C@H](OC)c3ccc(Cl)s3)n(C)n2)c1	0	.	.	.	.	.	.	.
COc1cc(NC(=O)C2CCN(S(=O)(=O)c3ccc(Cl)cc3)CC2)ccc1-n1cnnn1	-2	5	3	-1	-6	27*	21	15*
COc1ccccc1CNc1nc(NCc2ccccc2OC)c2sccc2n1	.	.	.	.	.	16	.	.
O=C(C[C@H]1C/C=C/CC[C@H](Cc2ccc(F)cc2)C(=O)OC[C@@H](Cc2c[nH]c3ccccc23)NC1=O)NCCO	15	.	.	.	.	.	.	.
Cn1nnnc1SCc1nc2scc(-c3ccc(Cl)cc3)c2c(=O)[nH]1	-18	-30	-7	0	4	32*	26*	6
O=S(=O)(N=C(Nc1ccc(F)c(F)c1F)c1ccccc1)c1ccccc1	-5	.	.	.	.	.	.	.
CCOc1ccccc1C(=O)Nc1ccc2nc(C)[nH]c(=O)c2c1	.	.	.	.	.	26*	4	2
O=C(O)CNc1ncnc2nc[nH]c12	-10	.	.	.	.	.	.	.
COC(=O)N/N=C/c1ccc(OC(=O)/C=C/c2ccco2)cc1	i	.	-1	.	-11	-8	.	.
O=C(NC(=S)NNC(=O)c1cccs1)c1ccco1	-9	-46	-2	-1	0	-2	.	.
O=C1C(=O)N(CCCn2ccnc2)C(c2ccc(Br)cc2)C1=C(O)c1ccc2c(c1)OCCO2 (stereo unspecified)	22	.	.	.	.	.	.	.
COc1ccccc1NC(=S)NCc1ccc2c(c1)cc(C)n2C	88*	-16	3	1	-8	50*	7	-10
COc1cc(C(=O)NC2CCCCN(Cc3cccc(C(F)(F)F)c3)C2=O)cc(OC)c1OC (stereo unspecified)	.	.	.	.	.	49*	8	-7
CCc1cc2c(NCCCCCC(=O)O)nc(C)nc2s1	5	.	.	.	.	.	.	.
Cn1cc(S(=O)(=O)Nc2nc3ccccc3nc2NCCOc2ccc(F)cc2)cn1	1	.	.	.	.	.	.	.
SMILES	SSB-PriA inh	PrP 5UTR inh	RecA splice inh	PfHsp40 rescue	BJeLR viability	PrPC surface inh	PrPC confirm	LD9 cytotox
O=C(NC(NC(=S)Nc1ccccc1Cl)C(Cl)(Cl)Cl)c1cccc(Cl)c1 (stereo unspecified)	-9	-22	14	0	3	25*	40*	11*
O=C(Nc1nnc(Cc2ccc(Cl)s2)o1)c1cc2ccccc2o1	-10	.	.	.	.	.	.	.
N#C/C(=N/Nc1ccc(OC(F)(F)F)cc1)C(N)=S	.	-60	23	21	29	26*	38*	28*
CC(=O)c1cccc(NS(=O)(=O)c2ccc(-c3cnc(C4CC4)o3)cc2)c1	1	-42	0	3	31	30*	22	19*
CC(C)Cn1c(=O)c2nscc2n(CC(=O)NCc2ccc(Cl)cc2)c1=O	-10	.	.	.	.	.	.	.
COc1cc(NC(=S)NC(C)(C)C)c(OC)cc1Cl	-5	-25	.	2	-8	25*	6	-3
CSCCC(Nc1ncnc2ccc(Br)cc12)C(=O)O (stereo unspecified)	5	-32	-1	0	0	42*	104*	-1
CCc1cc2cccc(C)c2nc1SCC(=O)N1CCN(C(=O)c2ccco2)CC1	-2	-5	-3	3	-4	25*	59*	3
CC(=O)NCCc1nc2ccccc2n1CCc1ccccc1	-17	5	2	-1	-1	3	.	.
NC(=NOC(=O)c1ccccc1[N+](=O)[O-])c1cccnc1	12	.	.	.	.	.	.	.
COc1ccc(N(C)S(=O)(=O)c2cccc(C(=O)OC(C(=O)Nc3cc(C)cc(C)c3)c3ccccc3)c2)cc1 (stereo unspecified)	-3	-23	2	-1	1	26*	16	-2
CCOC(=O)N1CCN(C(=O)c2ccc3nc(-c4ccccc4)c(-c4ccccc4)nc3c2)CC1	-15	-16	-1	0	-4	-6	.	.
Nc1nc(-c2ccoc2)cs1	-17	.	.	.	.	.	.	.
O=C(Cc1ccc(F)cc1)Nc1nnc(-c2ccncc2)o1	-2	.	.	.	.	.	.	.
CCCCCN=C(N)C(Cl)(Cl)Cl	-13	.	.	.	.	.	.	.
CCOc1ccccc1N=C1SCC(C)N1C(=O)C1CCN(c2ncnc3sc(C)c(C)c23)CC1 (stereo unspecified)	0	-19	.	1	.	40*	56*	-7
CCOc1ccc(NC(=S)c2ccc3ccccc3n2)cc1	-3	-20	-1	2	1	3	.	.
Cc1cc(C)c2sc(N3CCN(C(=O)CCCS(=O)(=O)c4ccccc4)CC3)nc2c1	-4	.	.	.	.	.	.	.
COc1ccc(S(=O)(=O)NCc2ccc3c(c2)cc(C)n3C)cc1	34	-26	4	2	-5	38*	41*	-2
